# MRP resist rev: MRP-mediated drug resistance reversal. differential viability (reversal), % at 10 µM. actives 0.04% (n = 85,000). H69AR cells + 2 uM doxorubicin, CellTiter-Glo, 72 h;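 active = viability drop by adding the cancer drug above about 55%, with treated viability meeting a 40% cutoff, limit read from the data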;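 also: larger differential means the compound sensitizes cells more to doxorubicin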
# MRP-1 activ: activators of MRP-1; H69AR cells + doxorubicin, viability rescue, CellTiter-Glo; viability increase, % at 10 µM; AID 799; actives 0.61% (n = 140,000);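 active = viability gain under doxorubicin at or above a set limit, the compound median plus 3 SD, cut at about 4.7% in these data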;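 also: MRP-1 overexpressing cells given doxorubicin 25 µM after compound pretreatment; 18-22 h compound pretreatment then 72 h with doxorubicin before readout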
# Cav32 inh: blocks human Cav3.2 T-type calcium channel; O95180; Cav3.2-expressing cells, Fluo-4 calcium fluorescence FDSS; stronger effect = lower value; B-score at 10 µM; actives 4% (n = 100,000); AID 449739;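 active = single-dose well whose peak fluorescence ratio is a statistical outlier from its plate by either plate-standardised score or position-corrected B-score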
# Pyk2 oligo antag: blocks oligomerization of human Pyk2 in cells; z-score (the deposit names both 25 µM and 10 µM); actives 0.83% (n = 99,000); Q293 cells, Pyk2 FERM NanoBiT luminescence; stronger effect = lower value; AID 1347419;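 active = Z-score of -3 or lower, scaled per plate to the spread of control and sample wells; inactive = z-score above -3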;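 also: negative z-score means lost luminescence so less FERM oligomerization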
# Target sequence (Q14289 whole entry, looked up): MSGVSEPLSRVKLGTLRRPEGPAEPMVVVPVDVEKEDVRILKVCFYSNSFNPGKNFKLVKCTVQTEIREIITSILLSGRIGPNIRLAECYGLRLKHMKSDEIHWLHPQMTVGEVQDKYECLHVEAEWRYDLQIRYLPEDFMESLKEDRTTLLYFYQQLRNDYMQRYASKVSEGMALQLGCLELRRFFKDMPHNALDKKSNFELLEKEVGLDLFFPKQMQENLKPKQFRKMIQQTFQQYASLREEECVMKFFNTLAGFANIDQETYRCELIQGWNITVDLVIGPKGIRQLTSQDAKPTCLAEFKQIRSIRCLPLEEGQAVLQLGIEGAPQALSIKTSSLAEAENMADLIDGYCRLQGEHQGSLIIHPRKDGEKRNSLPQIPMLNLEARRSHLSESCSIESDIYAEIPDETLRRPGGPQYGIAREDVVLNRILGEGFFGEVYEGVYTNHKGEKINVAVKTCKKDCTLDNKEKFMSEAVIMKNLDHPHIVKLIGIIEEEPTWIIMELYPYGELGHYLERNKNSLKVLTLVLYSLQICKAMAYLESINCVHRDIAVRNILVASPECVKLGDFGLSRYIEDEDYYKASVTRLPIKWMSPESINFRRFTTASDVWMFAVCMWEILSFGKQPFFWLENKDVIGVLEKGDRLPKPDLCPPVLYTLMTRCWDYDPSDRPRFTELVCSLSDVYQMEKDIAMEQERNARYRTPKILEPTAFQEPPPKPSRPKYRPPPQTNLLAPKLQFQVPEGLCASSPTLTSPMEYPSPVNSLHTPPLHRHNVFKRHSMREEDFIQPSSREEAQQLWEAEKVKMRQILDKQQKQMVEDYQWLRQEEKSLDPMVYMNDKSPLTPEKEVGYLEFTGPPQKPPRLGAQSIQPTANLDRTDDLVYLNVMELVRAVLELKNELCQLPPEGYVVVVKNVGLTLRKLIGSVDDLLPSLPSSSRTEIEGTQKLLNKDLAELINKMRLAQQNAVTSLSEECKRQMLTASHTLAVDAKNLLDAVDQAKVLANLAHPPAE
# CD11b adhes enh: CD11b/CD18-fibrinogen binding enhancement; K562 CD11b/CD18 adhesion to fibrinogen, ATPlite luminescence; AID 1499; actives 0.07% (n = 93,000); activation, % at 10 µM;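 active = 10 µM primary screen giving 50% or more activity, confirmed by 40% or more on retest at that dose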
# Mac1 fbg inh: CD11b/CD18-fibrinogen binding inhibition; P05107+P11215; K562 CD11b/CD18 adhesion to fibrinogen, ATPlite luminescence; Mn2+ added to activate the integrin; inhibition, % at 10 µM; actives 0.54% (n = 93,000); AID 1497;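 active = primary inhibition of 50% or more at 10 µM, then 40% or more on retest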
# Hits are given with their value; i = inactive; nt = no result given. In the library only some 4.1% were active in any assay of this set; here they are far more common.
SMILES,MRP resist rev,MRP-1 activ,Cav32 inh,Pyk2 oligo antag,CD11b adhes enh,Mac1 fbg inh
COc1cccc(CN2CCNC(=O)C2CC(=O)O)c1OC (stereo unspecified),i,i,i,nt,nt,nt
O=C(CC(c1ccccc1)c1ccccc1)Nc1ccc2c(c1)OCCO2,i,i,-3.6,i,nt,nt
CCN(CC)c1nc(N)nc(N(c2ccccc2)c2ccccc2)n1,i,i,i,nt,i,i
O=C(COc1ccc(Br)cc1)N1CCN(c2ccccc2)CC1,i,i,-3.3,i,i,i
COc1cc(CNc2nc3ccccc3[nH]2)cc(OC)c1OC,i,i,i,i,nt,nt
Cc1cc(NC(=O)CSc2nnc(-c3ccco3)n2Cc2ccccc2)no1,i,i,i,i,nt,nt
O=C(COc1ccc2ccccc2c1)Nc1cccc2cccnc12,i,i,i,i,i,i
O=C1NC(=O)/C(=C\c2ccccc2Oc2ccc(F)c(F)c2)S1,nt,i,nt,i,i,85
COc1cccc(C(c2nnnn2Cc2ccco2)N2CCN(c3cccc(C)c3C)CC2)c1OC (stereo unspecified),i,i,-6.9,-3.9,i,i
O=C(CSC1CC(=O)N(CCc2ccccc2)C1=O)Nc1ccc(Br)cc1 (stereo unspecified),nt,i,-4.81,i,i,i
O=C(NCC(c1cccs1)N1CCOCC1)c1ccccc1NS(=O)(=O)c1ccc(Cl)c([N+](=O)[O-])c1 (stereo unspecified),nt,i,nt,nt,i,101
CN1CC(c2ccc(Cl)c(Cl)c2)[C@@]2(COc3ccccc3C2=O)[C@@]12C(=O)Nc1ccccc12 (stereo partly specified),nt,i,i,-3.39,i,i
CCCc1nc2ccccc2c(C(=O)OCC(=O)Nc2ccc(S(=O)(=O)N3CCOCC3)cc2)c1CC,i,i,i,-4.5,i,i
CN1CCN(c2ccc(S(=O)(=O)N3CCCCC3)cn2)CC1,i,i,i,-3.9,i,i
CC(C)(CO)NC(=O)CCCOc1ccc(Cl)cc1Cl,i,i,i,i,i,i
c1ccc(Cn2ncc3c2ncn2c(-c4ccncc4)nnc32)cc1,i,nt,nt,nt,i,i
CC(Cc1ccccc1)C(=O)N(C)Cc1cccnc1 (stereo unspecified),nt,i,i,nt,nt,nt
CCN1C(=O)/C(=C/c2ccc(C)s2)NC1=S,i,i,i,i,i,i
COc1ccc(-n2c(Cc3cccn3C)nnc2SCC(=O)Nc2ccccc2F)cc1,i,i,-4.4,nt,i,i
COc1ccc(NC(=O)C(c2ccccc2)N(C)C(=O)c2cnccn2)cc1 (stereo unspecified),i,i,-4.2,i,i,i
CCCCN(CCCC)S(=O)(=O)c1ccc(C(=O)Nc2nnc(CSC)o2)cc1,nt,i,-3.13,i,i,i
CCCN(N=Nc1cccc([N+](=O)[O-])c1)c1cccc([N+](=O)[O-])c1,i,i,-4.2,i,i,i
C=CCn1c(SCc2ccc(C#N)cc2)nnc1-c1cccc(Cl)c1,i,i,-4.92,i,nt,nt
COc1ccc(OCCC(=O)OCc2c(C)noc2C)cc1,nt,i,i,i,i,i
Cc1ccc2nc(-c3ccc(NC(=O)COC(=O)c4ccc(Br)o4)cc3)sc2c1,nt,i,nt,nt,i,i
SMILES,MRP resist rev,MRP-1 activ,Cav32 inh,Pyk2 oligo antag,CD11b adhes enh,Mac1 fbg inh
CCOc1ccc(-n2c(SCc3nc(-c4ccc(C)cc4)no3)nnc2-c2ccncc2)cc1,i,i,-4.3,i,i,i
Cc1cccc(-n2c(SCC(=O)Nc3ncc(Cl)cc3Cl)nc3ccccc32)c1,nt,5.9,nt,nt,nt,nt
O=C(Nc1ncc(Br)s1)C(Cc1ccccc1)n1cccc1 (stereo unspecified),i,i,-4.48,nt,i,79.2
O=C1c2ccccc2C(=O)N1CCCCN(C(=O)c1cccc([N+](=O)[O-])c1)c1ccc(Cl)cc1,nt,i,i,i,nt,nt
CCC(C)NC(=O)Cn1nc([N+](=O)[O-])c(Cl)c1C (stereo unspecified),nt,i,i,i,i,i
CCCCCC(=O)Nc1nc2ccccc2[nH]1,i,i,i,i,nt,nt
CC1(C)CC(=O)C2=C(C1)Nc1[nH]n(-c3ccccc3)c(=O)c1C2c1ccc2c(c1)OCO2 (stereo unspecified),i,i,i,i,i,i
CCOc1cccc(NC(=O)CSc2nc(C)c3c(c2C#N)CCCC3)c1,i,i,i,i,nt,nt
CCN1CCN(C(=S)NCc2ccc(C)cc2)CC1,nt,i,nt,nt,i,i
COc1ccc2nc(/N=C(\N)NC(=O)N3c4ccccc4Sc4ccccc43)nc(C)c2c1,nt,i,nt,i,nt,nt
O=C(NCC1CC1)c1ccc(Nc2nc3ccc(Br)cc3[nH]2)cc1,nt,i,i,nt,i,i
COc1cccc(-c2nn(-c3ccccc3)cc2C(=O)Nc2nccs2)c1,i,i,-5.21,-3.65,i,i
O=C(CN1CCSC1=NCc1ccccc1)c1ccc(Cl)cc1,nt,i,nt,nt,i,i
COc1ccc(NC(=O)CSc2nc3ccccc3cc2Cc2ccccc2)cc1,nt,i,-4.19,i,nt,nt
CCOc1ccc(N(CC(=O)N2CC=C(c3ccccc3)CC2)S(=O)(=O)c2c(C)noc2C)cc1,i,i,-4.82,nt,i,i
Cc1nc2c(-c3ccc(F)cc3)c(C)nn2c(C)c1CCC(=O)N1CCN(c2ccccc2)CC1,i,i,i,nt,i,i
OCCCn1c(C2CCCN2c2nc(-c3ccc(F)cc3)cs2)nc2cc(Cl)c(N3CCCCC3)cc21 (stereo unspecified),nt,nt,i,nt,nt,nt
CC(=O)n1nc(-c2ccccc2)nc1NCc1ccc(F)cc1,i,i,-4.6,i,i,i
CCOC(=O)C1=C(C)NC(C)=C(C(=O)OCC)C1c1cccs1,nt,i,nt,nt,nt,nt
CCc1nc(NCc2ccccn2)c2oc3ccccc3c2n1,i,i,i,-3,nt,nt
CCN(CC)S(=O)(=O)c1ccc(-c2nnc(SCc3nnc(-c4ccc(C)cc4)o3)o2)cc1,i,i,i,i,i,i
CC12CCC(C(=O)N(CSC(=S)N/N=C\c3ccccc3)C1=O)C2(C)C (stereo unspecified),i,4.8,i,i,nt,nt
O=C(CSc1nnc(COc2ccccc2Cl)o1)NC(=O)NC1CCCC1,i,i,i,i,i,i
Cn1nc(CC(=O)Nc2ccc3c(c2)OCCO3)c2ccccc2c1=O,nt,i,nt,i,i,96
CCCC(=O)NC(Nc1cccc(C(F)(F)F)c1)C(Cl)(Cl)Cl (stereo unspecified),nt,i,-5,i,nt,nt
SMILES,MRP resist rev,MRP-1 activ,Cav32 inh,Pyk2 oligo antag,CD11b adhes enh,Mac1 fbg inh
O=C(COC(=O)c1ccccc1OCC(=O)Nc1ccc(Br)cc1)Nc1ccccc1,nt,i,nt,nt,nt,nt
O=C(NCC(=O)N(Cc1ccco1)C(C(=O)NC1CCCC1)c1ccncc1)c1cccs1 (stereo unspecified),i,i,i,i,nt,nt
COCCSc1nnc(NC(=O)C2CCCCC2)s1,i,i,i,i,i,i
COc1ccccc1-c1cc(C(=O)Nc2sc3c(c2C#N)CCC(C)C3)c2ccccc2n1 (stereo unspecified),nt,i,i,i,i,i
COC(=O)Nc1ccc(S(=O)(=O)Nc2ccc(O)cc2)cc1,60,i,i,i,nt,nt
CN(C)C(=O)Cn1c(SCC(=O)Nc2ccc3c(c2)OCO3)nc2ccccc21,i,i,i,i,nt,nt
N#Cc1ccccc1NC(=O)c1ccc2c(Cl)c3c(nc2c1)CCCC3,nt,i,nt,i,i,i

# Screens deposited in PubChem BioAssay by several laboratories.
